Experimental data from the supplement of paper PMC13380429.

System: Vero E6 infected with SARS-CoV-2
Experiment: inhibition of SARS-CoV-2 cytopathic effect; higher = more antiviral protection, active = above 15
Conditions: 48 h

Measured: inhibition of SARS-CoV-2 cytopathic effect

O=C(/C=C/c1ccc(CN(CCO)CCc2c[nH]c3ccccc23)cc1)NO [dacinostat]
inactive: 1 nM -2.47% | 8.33 nM -2.54% | 100 nM -6.55% | 833.33 nM -21.1% | 10000 nM -23.2%

CC(=O)C1=C(O)C=C2Oc3c(C(C)=O)c(O)c(C)c(O)c3C2(C)C1=O (stereo not drawn) [usniacin-(+)]
inactive: 1 nM 3.22% | 8.33 nM 2.31% | 100 nM 0.43% | 833.33 nM -1.14% | 10000 nM -4.03%

OCc1cncc(F)c1 [5-fluoro-3-pyridyl-methanol]
inactive: 1 nM -1.88% | 8.33 nM 0.14% | 100 nM -10.8% | 833.33 nM -0.19% | 10000 nM -2.94%

C/C(=C\CNc1ncnc2[nH]cnc12)CO [zeatin]
inactive: 1 nM -3.72% | 8.33 nM -2.49% | 100 nM -0.97% | 833.33 nM 0.86% | 10000 nM -1.15%

CC(C)C[C@@H](N)C(=O)N[C@H]1C(=O)N[C@@H](CC(N)=O)C(=O)N[C@H]2C(=O)N[C@H]3C(=O)N[C@H](C(=O)N[C@H](C(=O)O)c4cc(O)cc(O)c4-c4cc3ccc4O)[C@H](O)c3ccc(c(Cl)c3)Oc3cc2cc(c3O[C@@H]2O[C@H](CO)[C@@H](O)[C@H](O)[C@H]2O[C@H]2C[C@](C)(N)[C@H](O)[C@H](C)O2)Oc2ccc(cc2Cl)[C@H]1O [norvancomycin]
inactive: 1 nM -0.51% | 8.33 nM 2.53% | 100 nM 11.9% | 833.33 nM 1.73% | 10000 nM -2.8%

CN(C)[C@@H]1CCc2[nH]c3ccc(NC(=O)c4ccc(F)cc4)cc3c2C1
inactive: 1 nM -0.2% | 8.33 nM 0.81% | 100 nM 1.23% | 833.33 nM 3.46% | 10000 nM 4.97%

CC1=NN(c2ccc(C)c(C)c2)C(=O)/C1=N\Nc1cccc(-c2cccc(C(=O)O)c2)c1O [eltrombopag]
inactive: 1 nM 2.51% | 8.33 nM 2.25% | 100 nM 2.06% | 833.33 nM 0.59% | 10000 nM 0.99%

Clc1ccc(C(Cn2ccnc2)OCc2ccsc2Cl)c(Cl)c1 (stereo not given) [tioconazole]
inactive: 1 nM 6.75% | 8.33 nM -2.6% | 100 nM 5.03% | 833.33 nM -4.33% | 10000 nM -5.16%

COc1cc(N)c(Cl)cc1C(=O)OCCN1CCCCC1
inactive: 1 nM 2.34% | 8.33 nM 2.09% | 100 nM 1.8% | 833.33 nM 1.01% | 10000 nM 2.59%

Cc1oc2nc3c(c(NC(=O)CN4CCCC4=O)c2c1C)CCCC3
inactive: 1 nM 0.92% | 8.33 nM -2.29% | 100 nM -0.3% | 833.33 nM -0.97% | 10000 nM 0.5%

CN(C)N(C)C(=O)[C@@]1(Cc2ccccc2)CCCN(C(=O)[C@@H](Cc2c[nH]c3ccccc23)NC(=O)C(C)(C)N)C1 [anamorelin]
inactive: 1 nM -0.24% | 8.33 nM -1% | 100 nM 9.14% | 833.33 nM -2.12% | 10000 nM -0.05%

N=C(N)SCCc1c[nH]cn1 [imetit]
inactive: 1 nM -0.58% | 8.33 nM -0.44% | 100 nM -2.84% | 833.33 nM -2.2% | 10000 nM -1.05%

CCCN1CCC[C@@H]2Cc3nc(N)ncc3C[C@H]21 [quinelorane]
inactive: 1 nM 0.91% | 8.33 nM -0.4% | 100 nM 0.8% | 833.33 nM -1.2% | 10000 nM -1.06%

COc1ccc(Cl)cc1[C@]1(F)C(=O)Nc2cc(C(F)(F)F)ccc21 [flindokalner]
inactive: 1 nM 2.54% | 8.33 nM 0% | 100 nM -1.3% | 833.33 nM 1.03% | 10000 nM -0.62%

COc1cc2c(cc1OC(C)C)[C@H](c1ccc(Cl)cc1)N(c1ccc(N(C)C[C@H]3CC[C@H](N4CCN(C)C(=O)C4)CC3)cc1)C(=O)C2
inactive: 1 nM -0.21% | 8.33 nM 1.25% | 100 nM 2.45% | 833.33 nM 2.4% | 10000 nM 2.39%

O=C(O)C[C@H]1CC[C@H](c2ccc(NC(=O)c3nnc(Nc4ccc(F)c(F)c4)o3)cc2)CC1
inactive: 1 nM -0.14% | 8.33 nM -0.74% | 100 nM 0.13% | 833.33 nM -2.59% | 10000 nM -0.04%

CC(C)[N+](C)(CCOC(=O)C1c2ccccc2Oc2ccccc21)C(C)C [propantheline]
inactive: 1 nM 0.61% | 8.33 nM 0.91% | 100 nM -0.81% | 833.33 nM -1.32% | 10000 nM -0.04%

CC(C)(C)c1ccc(C(=O)CCCN2CCC(OC(c3ccccc3)c3ccccc3)CC2)cc1 [ebastine]
inactive: 1 nM 0.86% | 8.33 nM 1.48% | 100 nM 0.7% | 833.33 nM -2.23% | 10000 nM -4.94%

COc1cccc([C@@H](C)NCCCc2ccccc2Cl)c1 [tecalcet]
inactive: 1 nM 1.64% | 8.33 nM 1.12% | 100 nM 3.52% | 833.33 nM -0.64% | 10000 nM -3.1%

CCOC(=O)c1ccc(-c2ccc(OC(=O)N(C)Cc3cccc(-c4ccncc4)c3)cc2)cc1
inactive: 1 nM 2.8% | 8.33 nM -0.08% | 100 nM 3.06% | 833.33 nM 4.52% | 10000 nM 4.58%

CCOc1cc(N)c(Cl)cc1C(=O)NCC1CN(Cc2ccc(F)cc2)CCO1 (stereo not given) [mosapride]
inactive: 1 nM 0.88% | 8.33 nM 2.99% | 100 nM 3.38% | 833.33 nM 2.51% | 10000 nM 6.25%

S=C(NC1CCCCC1)N1CCC(c2cnc[nH]2)CC1 [thioperamide]
inactive: 1 nM 1.24% | 8.33 nM 1.61% | 100 nM -0.03% | 833.33 nM 0.28% | 10000 nM -2.39%

CC(=O)N[C@@H](CC(=O)O)C(=O)N[C@@H](CCC(=O)O)C(=O)O [spaglumic-acid]
inactive: 1 nM -1.79% | 8.33 nM -1.97% | 100 nM -2.69% | 833.33 nM -1.39% | 10000 nM -1.24%

C[N+]1(C)[C@@H]2C[C@@H](OC(=O)C(O)(c3cccs3)c3cccs3)C[C@H]1[C@@H]1O[C@@H]12 [tiotropium]
inactive: 1 nM 0.89% | 8.33 nM -2.54% | 100 nM -2.45% | 833.33 nM -5.08% | 10000 nM -3.35%

CC(C)(C)CC(C)(C)c1cc(Cc2cc(C(C)(C)CC(C)(C)C)cc(-n3nc4ccccc4n3)c2O)c(O)c(-n2nc3ccccc3n2)c1 [bisoctrizole]
inactive: 1 nM 0.77% | 8.33 nM 2.98% | 100 nM 2.99% | 833.33 nM 1.93% | 10000 nM 3.96%

Cc1ncc(-c2csc(N=C(N)N)n2)[nH]1 [zaltidine]
inactive: 1 nM 2.21% | 8.33 nM -0.85% | 100 nM -3.06% | 833.33 nM -1.56% | 10000 nM -0.54%

CNCc1ccc(-c2[nH]c3cc(F)cc4c3c2CCNC4=O)cc1 [rucaparib]
inactive: 1 nM 1.82% | 8.33 nM 5.76% | 100 nM 7.61% | 833.33 nM 5.18% | 10000 nM 0.16%

Cc1nc(Nc2ncc(C(=O)Nc3c(C)cccc3Cl)s2)cc(N2CCN(CCO)CC2)n1 [dasatinib]
inactive: 1 nM 1.14% | 8.33 nM -1.86% | 100 nM -4.77% | 833.33 nM -12.6% | 10000 nM -11.6%

CN1Cc2c(N)cccc2C(c2ccccc2)C1 (stereo not given) [nomifensine]
inactive: 1 nM 0.22% | 8.33 nM 1.01% | 100 nM 2.41% | 833.33 nM 1.13% | 10000 nM 0.73%

CC(C)=CC[C@@H](O)C1=CC(=O)c2c(O)ccc(O)c2C1=O [Shikonin]
inactive: 1 nM 0.59% | 8.33 nM 0.65% | 100 nM 0.38% | 833.33 nM 3.65% | 10000 nM 2.04%

O=c1c(-c2ccc(O)cc2)coc2cc(O)ccc12 [daidzein]
inactive: 1 nM 0.46% | 8.33 nM 0.3% | 100 nM 0.05% | 833.33 nM -0.66% | 10000 nM -1.03%

COC(=O)c1cnn(-c2ccc(F)cc2F)c1/C=N/NC(=S)NC(C)(C)C
inactive: 1 nM -1.1% | 8.33 nM 0.05% | 100 nM 2.03% | 833.33 nM 3.03% | 10000 nM 6.39%

CC(N)C12CC3CC(CC(C3)C1)C2 (stereo not given) [rimantadine]
inactive: 1 nM -2.29% | 8.33 nM -2.48% | 100 nM -4.1% | 833.33 nM -5.56% | 10000 nM -5.71%

O=c1ccc2ccccc2o1 [coumarin]
inactive: 1 nM -0.97% | 8.33 nM -0.94% | 100 nM -1.66% | 833.33 nM 1.9% | 10000 nM -0.9%

CN/C(=N\S(=O)(=O)c1ccc(Cl)cc1)N1C[C@H](c2ccccc2)C(c2ccc(Cl)cc2)=N1 (racemic)
inactive: 1 nM -2.29% | 8.33 nM -0.66% | 100 nM -0.25% | 833.33 nM 1.24% | 10000 nM -3.73%

N=C(N)NCCC[C@@H](NC(=O)[C@@H]1CCCN1C(=O)[C@@H]1CSSCCC(=O)N[C@@H](Cc2ccc(O)cc2)C(=O)N[C@@H](Cc2ccccc2)C(=O)N[C@@H](CCC(N)=O)C(=O)N[C@@H](CC(N)=O)C(=O)N1)C(=O)NCC(N)=O [desmopressin-acetate]
inactive: 1 nM -0.33% | 8.33 nM -2.9% | 100 nM 0.69% | 833.33 nM 0.25% | 10000 nM 0.02%

Cc1c(C)c2c(c(C)c1OC(=O)CCC(=O)O)CC[C@@](C)(CCC[C@H](C)CCC[C@H](C)CCCC(C)C)O2 [D-alpha-tocopheryl-succinate]
inactive: 1 nM -5.51% | 8.33 nM -5.87% | 100 nM -7.06% | 833.33 nM -5.36% | 10000 nM -2.64%
